Reference: PubChem BioAssay AID1159580 (chemical genetic matrix, 2015)
“And” between values parts separate entries of the source, which are not always exact repeats. Identical values can stand only once. In all, about 5,500 compounds went through this assay and about 2,000 (36%) were called active. Roughly 18% stayed inconclusive and do not appear here. No stated cut-off is given here; in the data, active means normalized growth mostly below about 0.91 (no sharp cut-off); inconclusive means no clear call, values can overlap the other calls; inactive means mostly above about 0.92. The list shows a part of the results.

Assay: chemical genetic growth profiling, strain panel (AID 1159580);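 further: tested at 20 µM; growth read once vehicle control cultures reached saturation at 30 °C; 1 = growth at the plate median or of vehicle wells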
Conditions: S. cerevisiae deletion strains, growth OD

Measured: normalized growth

Clc1ccc(COC(Cn2ccnc2)c2ccc(Cl)cc2Cl)c(Cl)c1 (configuration not stated)
active: locus YAL013W, strain DEP1, stronger effect = lower value 0.0568 | locus YAL021C, strain ccr4, stronger effect = lower value 0.0668 | locus YAL026C, strain drs2, stronger effect = lower value 0.0674 | locus YAL030W, strain snc1, stronger effect = lower value 0.0581 | locus YBL061C, strain skt5, stronger effect = lower value 0.0608 | locus YBR009C, strain hhf1, stronger effect = lower value 0.0655 | locus YBR021W, strain FUR4, stronger effect = lower value 0.0874 | locus YBR023C, strain chs3, stronger effect = lower value 0.0682 | locus YBR171W, strain sec66, stronger effect = lower value 0.0803 | locus YBR229C, strain ROT2, stronger effect = lower value 0.0268 | locus YBR231C, strain swc5, stronger effect = lower value 0.0764 | locus YBR279W, strain paf1, stronger effect = lower value 0.0803 | locus YCL011C, strain gbp2, stronger effect = lower value 0.0572 | locus YCL016C, strain dcc1, stronger effect = lower value 0.0647 | locus YCL029C, strain bik1, stronger effect = lower value 0.0612 | locus YCL061C, strain MRC1, stronger effect = lower value 0.065 | locus YCL069W, strain vba3, stronger effect = lower value 0.0638 | locus YCR088W, strain abp1, stronger effect = lower value 0.0654 | locus YDL005C, strain med2, stronger effect = lower value 0.0803 | locus YDL035C, strain GPR1, stronger effect = lower value 0.0505 | locus YDL040C, strain nat1, stronger effect = lower value 0.0613 | locus YDL074C, strain BRE1, stronger effect = lower value 0.0763 | locus YDL101C, strain DUN1, stronger effect = lower value 0.0503 | locus YDL134C, strain PPH21, stronger effect = lower value 0.0516 | locus YDL185W, strain tfp1, stronger effect = lower value 0.0554 | locus YDL192W, strain arf1, stronger effect = lower value 0.0597 | locus YDR001C, strain nth1, stronger effect = lower value 0.0613 | locus YDR069C, strain doa4, stronger effect = lower value 0.065 | locus YDR101C, strain arx1, stronger effect = lower value 0.0587 | locus YDR137W, strain rgp1, stronger effect = lower value 0.111 | locus YDR150W, strain NUM1, stronger effect = lower value 0.0575 | locus YDR159W, strain sac3, stronger effect = lower value 0.0885 | locus YDR162C, strain NBP2, stronger effect = lower value 0.0451 | locus YDR195W, strain ref2 0.126 | locus YDR297W, strain sur2, stronger effect = lower value 0.0574 | locus YDR318W, strain mcm21, stronger effect = lower value 0.0643 | locus YDR334W, strain swr1, stronger effect = lower value 0.0662 | locus YDR335W, strain msn5, stronger effect = lower value 0.0617 | locus YDR388W, stronger effect = lower value 0.056 | locus YDR392W, strain spt3, stronger effect = lower value 0.101 | locus YDR502C, strain sam2, stronger effect = lower value 0.0624 | locus YEL003W, strain gim4, stronger effect = lower value 0.0564 | locus YEL037C, strain rad23, stronger effect = lower value 0.0601 | locus YEL061C, strain CIN8 (second series), stronger effect = lower value 0.0638 | locus YEL061C, strain CIN8, stronger effect = lower value 0.0482 | locus YER015W, strain faa2, stronger effect = lower value 0.0604 | locus YER016W, strain bim1, stronger effect = lower value 0.0607 | locus YER110C, stronger effect = lower value 0.0744 | locus YER111C, strain swi4, stronger effect = lower value 0.0809 | locus YER155C, strain BEM2 (second series), stronger effect = lower value 0.0947 | locus YER155C, strain BEM2, stronger effect = lower value 0.0667 | locus YER167W, strain BCK2, stronger effect = lower value 0.0577 | locus YFR010W, strain ubp6, stronger effect = lower value 0.0709 | locus YGL078C, strain dbp3, stronger effect = lower value 0.0696 | locus YGL086W, strain mad1, stronger effect = lower value 0.0583 | locus YGL167C, strain pmr1, stronger effect = lower value 0.0799 | locus YGL173C, strain kem1, stronger effect = lower value 0.072 | locus YGL227W, strain vid30, stronger effect = lower value 0.067 | locus YGL240W, strain doc1, stronger effect = lower value 0.0883 | locus YGL248W, strain PDE1, stronger effect = lower value 0.0461 | locus YGL253W, strain hxk2, stronger effect = lower value 0.0558 | locus YGR078C, strain PAC10, stronger effect = lower value 0.0558 | locus YGR135W, strain pre9, stronger effect = lower value 0.0676 | locus YGR229C, strain SMI1, stronger effect = lower value 0.0622 | locus YGR252W, strain gcn5, stronger effect = lower value 0.155 | locus YHR013C, strain ard1, stronger effect = lower value 0.106 | locus YHR027C, strain rpn1, stronger effect = lower value 0.0625 | locus YHR030C, strain SLT2, stronger effect = lower value 0.0509 and 0.102 | locus YHR079C, strain IRE1 (second series), stronger effect = lower value 0.0623 | locus YHR079C, strain IRE1, stronger effect = lower value 0.124 | locus YHR094C, strain hxt1, stronger effect = lower value 0.0654 | locus YHR129C, strain ARP1, stronger effect = lower value 0.0576 | locus YHR142W, strain chs7, stronger effect = lower value 0.0767 | locus YHR200W, strain rpn10, stronger effect = lower value 0.0606 | locus YIL066C, strain RNR3, stronger effect = lower value 0.0442 | locus YIL073C, strain SPO22, stronger effect = lower value 0.115 | locus YIL125W, strain kgd1, stronger effect = lower value 0.0693 | locus YIR030C, strain dcg1, stronger effect = lower value 0.0593 | locus YJL092W, strain hpr5, stronger effect = lower value 0.061 | locus YJL095W, strain BCK1 (second series), stronger effect = lower value 0.059 | locus YJL095W, strain BCK1, stronger effect = lower value 0.0515 and 0.106 | locus YJL115W, strain asf1, stronger effect = lower value 0.0748 | locus YJL129C, strain trk1, stronger effect = lower value 0.0933 | locus YJL134W, strain LCB3, stronger effect = lower value 0.0457 | locus YJL154C, strain vps35, stronger effect = lower value 0.062 | locus YJL164C, strain tpk1, stronger effect = lower value 0.0667 | locus YJL166W, strain qcr8, stronger effect = lower value 0.0609 | locus YJL168C, strain set2, stronger effect = lower value 0.0574 | locus YJL187C, strain SWE1 (second series), stronger effect = lower value 0.0406 | locus YJL187C, strain SWE1, stronger effect = lower value 0.0602 | locus YJR043C, strain POL32, stronger effect = lower value 0.0602 | locus YJR066W, strain TOR1, stronger effect = lower value 0.0025
